Here are results for 26 molecules from PubChem BioAssay (NCATS).

Values without a mark were called inactive. For some assays here: Entries with a potency or affinity are not part of this list. Calls of active or inactive are those of the source. The rule behind the calls is not given here.

The conditions of experiment [1]: Ebola virus entry assay, green fluorescence channel.
The conditions of experiment [2]: Ebola virus entry assay, blue channel fluorescence.
The conditions of experiment [3]: Ebola virus entry assay, ratio channel.
The conditions of experiment [4]: Ebola virus entry assay, reporter ratio channel; Channel type: primary.
Throughout, for efficacy: 0% is about no effect.

The term AC50 denotes the midpoint of the concentration-response curve, whichever way the signal moves. `CCOC(=O)[C@H](CCc1ccccc1)N[C@H]1CCc2ccccc2N(CC(=O)O)C1=O`: the efficacy in experiment [1] is 88%. The AC50 in experiment [2], in experiment [3] and in experiment [4] was 3.98 µM (active) each time.
As for `CN1CCC(=C2c3ccccc3CC(=O)c3sccc32)CC1`, the efficacy in experiment [1] was 93.4%. Also, the AC50 in experiment [2] was 31.6 µM (active); in experiment [3] it was 28.2 µM (active); in experiment [4] it was 28.2 µM (active).
For `CN1CCN(C2=Nc3ccccc3Sc3ccc(Cl)cc32)CC1`, the efficacy in experiment [1] was 66%. Also, the AC50 in experiment [2] and in experiment [4] was 39.8 µM (active) each time. Besides, the outcome in experiment [3] was inactive.
Turning to `O=C(CCCN1CCN(c2ccc(F)cc2)CC1)NC1c2ccccc2CSc2ccccc21` (centres undefined), in experiment [1], the efficacy was 64.4%. In addition, the AC50 in experiment [2] is 8.91 µM (active); in experiment [3] it was 7.08 µM (active); in experiment [4], 7.08 µM (active).
Turning to `CC1=C(C)C(=O)C(C(CCCCCC(=O)O)c2ccccc2)=C(C)C1=O` (centres undefined), the efficacy in experiment [1] is 61.1%. In addition, the molecule was classed as inactive in experiment [2], in experiment [3] and in experiment [4].
Turning to `CN1CCCC(CC2c3ccccc3Sc3ccccc32)C1` (centres undefined), in experiment [1], the efficacy is -153%. The AC50 in experiment [2] was 5.62 µM (active); in experiment [3] it was 3.16 µM (active); in experiment [4], 3.16 µM (active).
With `Nc1c2c(nc3c1CCC3)CCCC2`, in experiment [1], the efficacy is 42.2%. In addition, the AC50 in experiment [2] was 28.2 µM (active); in experiment [4], 31.6 µM (active). For the same molecule, the result in experiment [3] was inactive.
`O=C(Nc1ccc(Cl)cc1)Nc1ccc(Cl)c(C(F)(F)F)c1`: the efficacy in experiment [1] is -174%. The AC50 in experiment [2] was 28.2 µM (active); in experiment [3] it was 8.91 µM (active); in experiment [4], 8.91 µM (active).
Turning to `COc1ccccc1N1CCN(CC(O)COc2cccc3ccccc23)CC1` (centres undefined), in experiment [1], the efficacy was -101%. The figures for the AC50 in experiment [2], in experiment [3] and in experiment [4] were 28.2 µM (active), 12.6 µM (active) and 12.6 µM (active), respectively.
On to `CCC(C(=O)OCCOCCN(CC)CC)c1ccccc1` (centres undefined), for which the efficacy in experiment [1] was 61.4%. In addition, the AC50 in experiment [2] was 28.2 µM (active); in experiment [3], 22.4 µM (active); in experiment [4] it was 22.4 µM (active).
Take `N/C(=N\N=C\c1ccc(Cl)cc1)N/N=C/c1ccc(Cl)cc1`: the efficacy in experiment [1] was -188%. The AC50 in experiment [2] and in experiment [4] was 39.8 µM (active) throughout. The outcome in experiment [3] was inactive.
Take `C=C1c2cccc(O)c2C(O)=C2C(=O)[C@]3(O)C(O)=C(C(N)=O)C(=O)[C@@H](N(C)C)[C@@H]3[C@@H](O)[C@H]12`: the efficacy in experiment [1] was 38.3%. Moreover, the AC50 in experiment [2] is 7.08 µM (active); in experiment [3] it was 6.31 µM (active); in experiment [4], 6.31 µM (active).
Take `CC[C@]12CCCN3CCc4c(n(c5ccccc45)C(=O)C1)[C@@H]32`: in experiment [1], the efficacy was 62%. Besides, the AC50 in experiment [2], in experiment [3] and in experiment [4] was 28.2 µM (active) each time.
Turning to `O=C(c1ccc(F)cc1)C1CCN(CCn2c(=S)[nH]c3ccccc3c2=O)CC1`, the efficacy in experiment [1] is 48.9%. For the same molecule, the concentration at half-maximal activity (AC50) was 35.5 µM (active) in experiment [2], 17.8 µM (active) in experiment [3] and 17.8 µM (active) in experiment [4].
Take `CN1C[C@H](C(=O)N[C@]2(C)O[C@@]3(O)[C@@H]4CCCN4C(=O)[C@H](Cc4ccccc4)N3C2=O)C[C@@H]2c3cccc4[nH]cc(c34)C[C@H]21`: the efficacy in experiment [1] is 95.4%. The results for the AC50 in experiment [2], in experiment [3] and in experiment [4] were 28.2 µM (active), 17.8 µM (active) and 17.8 µM (active), respectively.
Consider `C[C@H]1[C@H]2CC[C@H]3[C@@H]4CC=C5C[C@@H](N(C)C)CC[C@]5(C)[C@H]4CC[C@]23CN1C`, for which the efficacy in experiment [1] was 108%. The AC50 in experiment [2], in experiment [3] and in experiment [4] was 10 µM (active) throughout.
As to `CC(C)N=C(N)/N=C(\N)Nc1ccc(Cl)cc1`, the efficacy in experiment [1] is 78.8%. The AC50 in experiment [2] and in experiment [4] was 39.8 µM (active) in each case. In addition, the outcome in experiment [3] was inactive.
On to `O=C(Nc1ccccc1)OCC(CN1CCCCC1)OC(=O)Nc1ccccc1` (centres undefined), for which the efficacy in experiment [1] was 31.7%. For the same molecule, the AC50 in experiment [2], in experiment [3] and in experiment [4] was 10 µM (active) throughout.
With `C[C@@H]1C[C@H]2[C@@H]3C[C@H](F)C4=CC(=O)C(Cl)=C[C@]4(C)[C@@]3(F)[C@@H](O)C[C@]2(C)[C@@]1(O)C(=O)CO`, in experiment [1], the efficacy was 76%. The AC50 in experiment [2] and in experiment [4] was 39.8 µM (active) in each case. Also, the outcome in experiment [3] was inactive.
`CCC(=O)O[C@]1(C(=O)CCl)[C@@H](C)C[C@H]2[C@@H]3CCC4=CC(=O)C=C[C@]4(C)[C@@]3(F)[C@@H](O)C[C@@]21C`: the efficacy in experiment [1] was 88.5%. Besides, the AC50 in experiment [2], in experiment [3] and in experiment [4] was 31.6 µM (active) in each case.
With `CN(C)c1ccc(C(=C2C=CC(=[N+](C)C)C=C2)c2ccccc2)cc1`, the efficacy in experiment [1] is -236%. Besides, the values for the AC50 in experiment [2], in experiment [3] and in experiment [4] were 0.891 µM (active), 0.708 µM (active) and 0.708 µM (active), respectively.
`CCCCCCCCCCCCCCNCCO`: in experiment [1], the efficacy was 123%. Further, the AC50 in experiment [2] was 15.8 µM (active); in experiment [3] it was 12.6 µM (active); in experiment [4], 12.6 µM (active).
With `O=C(CCCN1CCC(O)(c2ccc(Br)cc2)CC1)c1ccc(F)cc1`, the efficacy in experiment [1] was 36.8%. Besides, the AC50 is 7.94 µM (active) in experiment [2], 5.62 µM (active) in experiment [3] and 5.62 µM (active) in experiment [4].
Turning to `CC(C)COCC(CN(Cc1ccccc1)c1ccccc1)N1CCCC1` (centres undefined), the efficacy in experiment [1] was -190%. The AC50 was 2.82 µM (active) in experiment [2], 2 µM (active) in experiment [3] and 2 µM (active) in experiment [4].
Turning to `CCOc1ccccc1O[C@H](c1ccccc1)[C@H]1CNCCO1`, the efficacy in experiment [1] was 89.3%. The AC50 in experiment [2] is 14.1 µM (active); in experiment [3] it was 15.8 µM (active); in experiment [4], 15.8 µM (active).
Take `CCN(CC)CCCN(c1ccccc1)C1Cc2ccccc2C1`: the efficacy in experiment [1] was 47.4%. Also, the AC50 in experiment [2], in experiment [3] and in experiment [4] was 3.55 µM (active) in each case.
